Compounds with a hit are over-represented: about 15% of the library has one in this group of screens.
ELG1 DNA repair: qHTS screen for small molecules that inhibit ELG1-dependent DNA repair in human embryonic kidney (HEK293T) cells expressing luciferase-tagged ELG1. Potency, µM (doses to about 46.1 µM), for the others: top-dose activity change, negative = inhibition, usual class: inhibitors. actives 2.3% (n = 330,000). HEK293T ELG1-luciferase reporter, luminescence, 16 h; DNA damage induced by 5-fluorouridine; also: nearly all actives have a fitted effect of over 55% in size
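5-Fluorouridine DNA damage + compound/DMSO, 2,000 cells/well, 16 h, 37 °C/5% CO2. ONE-Glo, 30 min RT, luminescence. Readout = decrease in reporter signal.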
DT40 TDP1 no CPT: qHTS for Inhibitors of human tyrosyl-DNA phosphodiesterase 1 (TDP1): qHTS in cells in absence of CPT; DT40 Tdp1-/- hTDP1 cells, no CPT, ATP luminescence, 48 h; Potency, µM (highest dose often 46.2 µM), for inactives: at the highest dose activity change, negative = growth inhibition, actives largely listed as inhibitors; actives 15% (n = 420,000); also: nearly all actives have a fitted effect of over 55% in size
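Compound effects on proliferation are scored in DT40 Tdp1-/-;hTDP1 cells in the absence of CPT. ATP levels (CellTiter-Glo luminescence) are recorded after a ≥48 hr, 37 °C incubation.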
TDP1 cell CPT: qHTS for Inhibitors of human tyrosyl-DNA phosphodiesterase 1 (TDP1): qHTS in cells in presence of CPT | chicken DT40 Tdp1-/-;hTDP1 cells + 20 nM CPT, ATP luminescence, 48 h | Potency, µM (top dose mostly 46.2 µM), for inactives: at the top dose activity change, negative = growth inhibition, usual class: inhibitors | actives 12% (n = 420,000) | AID 686979, 2013; also: nearly all actives have a fitted effect of over 55% in size
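Chicken DT40 Tdp1-/- cells complemented with human TDP1, 400 cells/well, exposed to compounds plus 20 nM camptothecin for at least 48 h at 37 C; viability read as ATP content by CellTiter-Glo luminescence.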
12-LOX inh: Primary qHTS assay for inhibitors of human arachidonate 12S-lipoxygenase (ALOX12): Round 2; purified 12hLO, xylenol orange hydroperoxide absorbance; Polyunsaturated fatty acid lipoxygenase ALOX12 (Homo sapiens), P18054; Potency, µM (top dose mostly 108 µM), for the others: top-dose activity change, negative = inhibition, hits mostly inhibitors; actives 1.1% (n = 580,000)
Target sequence (P18054 whole entry, looked up): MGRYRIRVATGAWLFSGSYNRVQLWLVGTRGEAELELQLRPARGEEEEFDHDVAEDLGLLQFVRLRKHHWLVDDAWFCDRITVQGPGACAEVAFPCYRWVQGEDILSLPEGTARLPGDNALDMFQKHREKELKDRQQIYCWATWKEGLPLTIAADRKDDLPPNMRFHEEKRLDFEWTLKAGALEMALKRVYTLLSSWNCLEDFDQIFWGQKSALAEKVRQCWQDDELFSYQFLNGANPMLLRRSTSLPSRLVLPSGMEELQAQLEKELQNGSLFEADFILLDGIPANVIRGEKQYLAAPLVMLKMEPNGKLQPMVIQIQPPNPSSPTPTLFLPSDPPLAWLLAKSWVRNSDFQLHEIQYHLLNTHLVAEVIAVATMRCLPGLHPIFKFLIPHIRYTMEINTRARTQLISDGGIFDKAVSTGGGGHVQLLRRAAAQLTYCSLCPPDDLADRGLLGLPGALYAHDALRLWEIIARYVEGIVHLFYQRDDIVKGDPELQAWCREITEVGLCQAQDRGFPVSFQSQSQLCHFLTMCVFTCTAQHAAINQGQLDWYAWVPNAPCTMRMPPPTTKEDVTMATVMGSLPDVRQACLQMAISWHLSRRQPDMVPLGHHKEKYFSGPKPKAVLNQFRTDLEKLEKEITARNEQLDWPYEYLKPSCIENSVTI
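Hydroperoxide product was detected by ferrous iron/xylenol orange as the 573 to 405 nm absorbance ratio. Arachidonic acid at 40 uM (final) was turned over for 30 min at room temperature by 150 nM human 12hLO, pH 7.0 Hepes buffer, after 15 min compound preincubation.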
VP16 counter: VP16 counterscreen qHTS for inhibitors of ROR gamma transcriptional activity; Potency, µM (series often up to 53.6 µM), without a hit: at the highest dose activity, negative = inhibition, most hits filed as inhibitors; AID 2546, 2010; Drosophila S2 Gal4-VP16 UAS-luciferase, luminescence, 20 h; actives 3.5% (n = 310,000);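 also: Gal4-VP16 expression switched on by copper sulfate through the metallothionein promoter; nearly all actives have a fitted effect of over 50% in size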
RORgamma inh: qHTS for inhibitors of ROR gamma transcriptional activity. Nuclear receptor ROR-gamma (Mus musculus), P51450. Drosophila S2 Gal4-RORgamma UAS-luciferase reporter, 20 h. Potency, µM (series often up to 53.6 µM), without a hit: at the top dose activity change, negative = inhibition, actives largely listed as inhibitors. actives 5.4% (n = 310,000); also: nearly all actives have a fitted effect of over 60% in size
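Stably transfected Drosophila Schneider cells are the test system, with ROR gamma fused to Gal4 and luciferase under UAS control; luminescence is read after 20 hr of 700 uM copper sulfate induction at ambient temperature.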
The depositor's hits bear a star; ? = inconclusive; · = no result shown; ! = repeats disagree; [ ] = remark or other dose. Calls follow the shape of the dose curve; as a rule, active = well fitted curve in the direction sought with a large enough effect; inconclusive = small, poorly fitted or top-dose-only effect, or another doubt; inactive = no such curve, though single readings can be large; an effect the other way counts as inactive or inconclusive. % is scaled to controls: 0 for no effect and ±100 for the full control effect; potency is read from the fitted curve at half-maximal effect.

SMILES	ELG1 DNA repair	DT40 TDP1 no CPT	TDP1 cell CPT	12-LOX inh	VP16 counter	RORgamma inh
COc1ccccc1C(=O)NNC1=C(C(=O)C(F)(F)F)CCC1	-22%	?	?	-10%	5µM*	0.56µM*
c1ccc2c(c1)CCN(c1ncnc3nc[nH]c13)C2	3%	?	?	-20%	-3%	-22%
Cc1ccc(SCCNC(=S)Nc2cccc(Cl)c2C)cc1	·	·	·	32µM*	·	·
CC(C)(C)c1ccc(OCC(=O)NNC(=S)NC(=O)c2ccco2)c(Br)c1	-10%	10µM*	21µM*	?	8.9µM*	5µM*
CN(Cc1ccccc1)C(=O)c1[nH]cnc1C(=O)N[C@@H](Cc1ccccc1)C(=O)OC(C)(C)C	-11%	?	?	11%	?	?
O=C1Nc2ccccc2CCC1Sc1nnc(-c2ccc(Cl)cc2)s1 (centres undefined)	?	29µM*	?	1%	-6%	?
CCCC1=Nc2cc(C(=O)NCc3ccccc3Cl)ccc2Sc2ccc(Cl)cc21	·	·	·	45%	·	·
CN(Cc1c(F)cccc1Cl)C(=O)c1ccc(NC(=O)CC2SC(N3CCCC3)=NC2=O)cc1 (centres undefined)	10%	18µM*	?	-2%	·	·
O=C(Cn1ccc(=O)[nH]c1=O)Nc1cccc2cccnc12	·	·	·	63%	·	·
CC(C)c1ccc(C(C)NC(=O)CN2CCCc3nc(-c4ccccc4)ncc3C2=O)cc1 (centres undefined)	·	·	·	10%	·	·
CCN(C(=O)CCc1nc(-c2ccc(OC)cc2)no1)c1cc(OC)ccc1OC	16µM*	?	?	0%	-1%	0%
CS(=O)(=O)N(CC(=O)Nc1cc(Cl)cc(Cl)c1)Cc1ccccc1	·	·	·	11%	·	·
Cc1ccc(-n2c(-c3ccccc3)nsc2=NC#N)cc1	·	?	13µM*	·	·	·
COc1ccc(C/C(N)=N/OC(=O)c2cccc([N+](=O)[O-])c2)cc1	-1%	?	?	11%	-28%	2%
COc1cccc(C(=O)NCC(c2cccs2)N2CCc3ccccc32)c1 (centres undefined)	?	?	13µM*	?	·	·
CSc1ccccc1NC(=O)COc1ccc(Cl)cc1Cl	?	-26%	?	-23%	1%	?
CN1C(=O)C(c2ccccc2)CC12CCN(Cc1ccc(F)c(F)c1)CC2 (centres undefined)	·	·	·	-1%	·	·
COC(=O)[C@@]12C[C@@H](CC(=O)NCCc3ccccc3OC)C(=O)N(Cc3ccco3)C1=CCC(C)(C)C2	·	?	?	-12%	·	·
CCCNCc1ccc(-c2ccc(C(C)O)cc2)o1 (centres undefined)	·	·	·	-46%	·	·
CCNC(=O)N[C@H]1CC[C@]2(C)CC[C@@H](C(C)C(=O)NC3CCCC3)[C@H](O)[C@H]2[C@@H]1C (some centres undefined)	·	·	·	23%[176 µM]	·	·
C/C(=N\Nc1cc(N2CCCCC2)nc(C)n1)c1ccc(Br)cc1	16µM*	5.8µM*	13µM*	?	6.3µM*	?
COCCN=C1Nc2ncccc2NC12CCCN(C(=O)c1cccc(OC)c1)C2 (centres undefined)	·	·	·	23%	·	·
CCN(CC)S(=O)(=O)c1ccc(N2CCOCC2)c(NC(=O)c2ccccc2F)c1	0%	?	?	3%	4%	-4%
CCOC(=O)C1(Cc2cccc(F)c2)CCN(Cc2nc(CC)[nH]c2C)CC1	?	23µM*	?	2%	-3%	-10%
N#C/C(=C/c1ccc(F)cc1)C(N)=S	2%	-27%	-13%	-25%	-8%	?
SMILES	ELG1 DNA repair	DT40 TDP1 no CPT	TDP1 cell CPT	12-LOX inh	VP16 counter	RORgamma inh
O=[N+]([O-])c1ccc(S(=O)(=O)NN=Cc2ccc(Cl)c(Cl)c2)cc1	·	?	?	18µM*	·	·
CCOc1ccc(CN(C)C(=O)CCl)cc1	4%	2.9µM*	2.9µM*	-15%	-15%	-36%
CS(=O)(=O)c1ccc(C(=O)NCCN2C(=O)S/C(=C\c3cccnc3)C2=O)cc1[N+](=O)[O-]	?	4.6µM*	3.7µM*	0%	?	5.6µM*
CN(CC1CCCO1)S(=O)(=O)c1ccc(C(=O)Nc2ccc(S(N)(=O)=O)cc2)cc1 (centres undefined)	9%	10%	?	435%	1%	31%
COc1ccc(COC(=O)c2cc([N+](=O)[O-])ccc2N2CCOCC2)cc1F	?	0.012µM*	0.023µM*	2%	·	·
CCOC(=O)C(CC)Sc1ccc2nnc(-c3ccc(F)cc3)n2n1 (centres undefined)	·	?	20µM*	·	·	·
Cc1cc(O)cc(O)c1C(=O)Cc1ccccc1	10µM*	?	-30%	6%	?	?
COc1cc(O)c(C(CC(=O)N2CCCC(C)C2)c2cc(OC)c(OC)c(OC)c2)c(OC)c1 (centres undefined)	11%	-7%	3%	-50%	5%	-16%
CCN(C(=O)C(=O)c1c(C)[nH]c2ccccc12)c1cccc(Cl)c1	·	·	·	12%	·	·
CCOc1ccccc1CNC(=O)c1ccc2c(c1)N(Cc1ccc(C)cc1)CCS2	·	9.2µM*	18µM*	-28%	·	·
S=C(NCCc1ccccn1)Nc1ccc(Cl)cc1	?	18µM*	18µM*	-19%	?	6.3µM*
COC(=O)[C@@]12C[C@@H](CC(=O)NCCCCc3ccccc3)C(=O)N(Cc3ccco3)C1=CCC(C)(C)C2	·	?	16µM*	-25%	·	·
CCCNC(=O)C[C@@H]1C[C@@H]2c3cc(NS(=O)(=O)c4ccc(OC)cc4)ccc3O[C@@H]2[C@@H](CO)O1	·	?	?	0%	·	·
CCCCNC(=O)Cn1cnc2c(cnn2-c2ccc(C)c(C)c2)c1=O	13%	-11%	-5%	4%	-2%	0%
CC(=O)c1cccc(NC(=O)c2sc(-n3nc(C)c(CCC(C)C)c3C)nc2C)c1	·	?	13µM*	?	·	·
COc1ccc(NC(=O)C2(C)CCN2Cc2ccc(OC)c3ccccc23)cc1OC (centres undefined)	·	23µM*	?	-23%	·	·
COc1cccc(N=c2oc3ccc(OC)cc3cc2-c2nc3ccccc3[nH]2)c1	·	?	?	7%	-26%	14µM*
CC(Sc1nnc2c(Cl)cc(C(F)(F)F)cn12)c1ccccc1 (centres undefined)	·	·	·	5%	·	·
CN(C)c1ccc(NC(=S)Nc2ccc3c(c2)c(=O)n(C)n3-c2ccc(C(C)(C)C)cc2)cc1	·	12µM*	21µM*	?	·	·
Cc1nn(CCc2nn[nH]n2)c2nc(-c3ccccc3)cc(C(F)(F)F)c12	?	-6%	-14%	0%	?	?

Bioassay records as filed in PubChem BioAssay.
